# Measurements reported in PubChem BioAssay (NCATS).
# Inconclusive results are not listed. Values without a mark were called inactive. Calls of active or inactive are those of the source. The call rests on the fitted dose curve; in most records, active means well fitted activation curve with a large enough effect; inconclusive means small, poorly fitted or top-dose-only effect; inactive means no such curve, though single readings can be large or run the other way.
# Molecular target: Rap guanine nucleotide exchange factor 4 (Homo sapiens) (UniProt Q8WZA2)
# Test: Confirmatory qHTS for agonist of cAMP-regulated guanine nucleotide exchange factor 4 (EPAC2) (AID 1645884);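 further: nucleotide exchange releases bodipy-GDP from Rap1 and this lowers its fluorescence; nearly all actives have a fitted effect of over 65% in size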
# Details: EPAC2 GEF activity, Rap1B-BODIPY-GDP fluorescence; series mostly up to 154 µM; activation: at the top concentration
# On the % scale 0 is the no-effect control and ±100 the full control effect; potency means the concentration at half of the fitted maximal effect.
# Chain of Rap guanine nucleotide exchange factor 4 (Homo sapiens) (Q8WZA2 whole entry, looked up): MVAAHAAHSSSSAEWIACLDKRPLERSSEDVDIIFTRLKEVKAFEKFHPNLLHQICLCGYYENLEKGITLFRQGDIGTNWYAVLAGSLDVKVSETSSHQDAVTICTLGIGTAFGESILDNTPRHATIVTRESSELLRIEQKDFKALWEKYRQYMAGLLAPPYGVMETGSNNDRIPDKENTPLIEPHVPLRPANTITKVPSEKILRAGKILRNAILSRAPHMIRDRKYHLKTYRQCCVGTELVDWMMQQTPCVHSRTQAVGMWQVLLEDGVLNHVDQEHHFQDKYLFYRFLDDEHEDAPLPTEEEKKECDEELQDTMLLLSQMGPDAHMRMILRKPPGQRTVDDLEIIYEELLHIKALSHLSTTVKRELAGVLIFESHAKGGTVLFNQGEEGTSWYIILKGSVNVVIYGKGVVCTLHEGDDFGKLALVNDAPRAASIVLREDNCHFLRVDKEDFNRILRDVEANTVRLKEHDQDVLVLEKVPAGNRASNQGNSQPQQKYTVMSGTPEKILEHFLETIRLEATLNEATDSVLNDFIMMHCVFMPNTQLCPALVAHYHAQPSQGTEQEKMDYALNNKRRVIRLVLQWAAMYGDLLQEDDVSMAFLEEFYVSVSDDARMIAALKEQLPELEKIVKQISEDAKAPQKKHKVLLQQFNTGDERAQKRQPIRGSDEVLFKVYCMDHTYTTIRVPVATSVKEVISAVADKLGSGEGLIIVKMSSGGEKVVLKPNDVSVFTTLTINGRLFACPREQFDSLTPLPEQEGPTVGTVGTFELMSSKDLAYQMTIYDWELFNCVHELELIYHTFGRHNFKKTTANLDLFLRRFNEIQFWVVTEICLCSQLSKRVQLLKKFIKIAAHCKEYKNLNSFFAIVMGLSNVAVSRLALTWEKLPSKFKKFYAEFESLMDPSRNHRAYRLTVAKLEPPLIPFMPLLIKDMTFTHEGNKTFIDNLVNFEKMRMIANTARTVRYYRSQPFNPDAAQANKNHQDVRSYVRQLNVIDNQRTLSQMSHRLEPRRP
Compound,activation,Potency
COC(=O)c1cc(OC)nc2ccc(Br)cc12,0.332%,–
C=CCc1cc(/C=C/c2nc(O)c([N+](=O)[O-])c(=O)[nH]2)cc(OC)c1O,-0.347%,–
COc1ccc2nc(N3CCN(C(=O)C4CC4)CC3)sc2c1,"-1.93% [at 83.8 µM, percent relative to cAMP agonist control]",–
O=C(O)CN1C(=O)/C(=C\c2ccccc2OCc2ccc(Cl)cc2Cl)SC1=S,"-0.613% [at 17.1 µM, percent relative to cAMP agonist control]",–
NS(=O)(=O)c1ccc(-c2cccc(/C=C3\SC(=O)NC3=O)c2)cc1,-10.2%,–
O=C(Nc1cc(C(=O)Nc2ccccc2C(=O)O)cc(C(=O)Nc2ccccc2C(=O)O)c1)c1ccccc1,"5.98% [at 17.1 µM, percent relative to cAMP agonist control]",–
Cc1cc(S(=O)(=O)Nc2ccccc2C)ccc1F,-4.88%,–
COc1ccc(NC(=O)c2ccc(NC3=NC4CS(=O)(=O)CC4S3)cc2)cc1 (stereo not given),"1.91% [at 17.1 µM, percent relative to cAMP agonist control]",–
COc1cc2ccccc2cc1C(=O)N1CC(C)CC(C)C1 (stereo not given),"1.37% [at 17.1 µM, percent relative to cAMP agonist control]",–
COc1cc(/C=C2\SC(=S)N(NS(=O)(=O)c3ccccc3)C2=O)ccc1O,-4.07%,–
O=C1c2ccccc2S(=O)(=O)c2cc(N3CCC4(CC3)OCCO4)ccc21,13%,–
O=c1oc(-c2ccccc2)c(-c2ccccc2)c2ccccc12,4.43%,–
CCOC(=O)Cn1c(=O)oc2cc(S(=O)(=O)Nc3c(C)cc(C)cc3C)ccc21,"4.43% [at 17.1 µM, percent relative to cAMP agonist control]",–
CC1Cc2nc(SCC(=O)NCc3ccccc3)n(Cc3ccccc3)c(=O)c2S1 (stereo not given),"2.68% [at 17.1 µM, percent relative to cAMP agonist control]",–
Cc1[nH]n(-c2ccccc2)c(=O)c1C(c1cc(Cl)ccc1O)c1c(C)[nH]n(-c2ccccc2)c1=O,"-11.4% [at 83.8 µM, percent relative to cAMP agonist control]",–
CN(CC(=O)Nc1cccc(F)c1)C(=O)CN1c2cccc3cccc(c23)S1(=O)=O,14.4%,–
CCc1nnc(NS(=O)(=O)c2ccc(NC(=S)NC(=O)/C=C/c3ccccc3)cc2)s1,-12.4%,–
CCN1C/C(=C/c2ccc(N3CCOCC3)cc2)C(=O)/C(=C/c2ccc(N3CCOCC3)cc2)C1,–,100 µM (active)
COC(=O)C1(Cc2ccccc2)NC(c2ccc(F)cc2)C2C(=O)N(C)C(=O)C21 (stereo not given),"1.04% [at 17.1 µM, percent relative to cAMP agonist control]",–
O=C1NC(=Nc2ccccc2Cl)S/C1=C\c1cccc([N+](=O)[O-])c1O,-34.4%,–

Compound,activation,Potency
Cc1ccccc1N(CC(=O)NC1CCCC1)C(=O)c1csnn1,"-0.443% [at 17.1 µM, percent relative to cAMP agonist control]",–
CCOC(=O)C1=C(C)N=C2SC=C(C)N2C1c1ccc(OC)cc1 (stereo not given),3.32%,–
COc1nc(C)cc(C)c1S(=O)(=O)c1ccccc1C,-6.13%,–
CC1(C)Cc2ccccc2-c2nnc(-c3ccc4ccccc4n3)n21,-7.42%,–
CC(C)CCNC1c2ccccc2C(=O)N1Cc1ccccc1 (stereo not given),"11.2% [at 17.1 µM, percent relative to cAMP agonist control]",–
O=C(CCC1CCCC1)Nc1ccc([N+](=O)[O-])cn1,-4.65%,–
COc1cccc(C2=NN(C(C)=O)C(c3cccs3)C2)c1 (stereo not given),-4.01%,–
CCOc1ccc(N2C(=O)Nc3ccccc3C2(O)C(=O)NCc2ccc(C)cc2)cc1 (stereo not given),"-4.83% [at 17.1 µM, percent relative to cAMP agonist control]",–
CCOc1cc(/C=N/Nc2ccc(S(=O)(=O)Nc3ccccc3C(=O)O)cc2[N+](=O)[O-])cc(Cl)c1O,-21.5%,–
COc1cc(/C=C2\SC(=O)N(c3ccccc3Cl)C2=O)cc([N+](=O)[O-])c1O,-24.6%,–
CC1S/C(=N/N=C2CCC(C(C)(C)C)CC2)NC1=O (stereo not given),"-7.78% [at 17.1 µM, percent relative to cAMP agonist control]",–
CC(=O)c1cccc(OC(=O)C2=CC=CN3CCS(=O)(=O)N=C23)c1,4.54%,–
COc1ccccc1Cn1c(=O)oc2ccc(C)cc21,2%,–
O=C(NC1CCC(O)CC1)c1cccc2cccnc12 (stereo not given),3.96%,–
O=C(c1ccccc1[N+](=O)[O-])N1CCN(c2ccc(N3CCOCC3)nn2)CC1,-1.36%,–
CN(Cc1ccccc1N1CCCC1)C(=O)c1cc2ccccc2o1,"4.19% [at 17.1 µM, percent relative to cAMP agonist control]",–
CC1CCC2=NN(C(=O)c3ccco3)C(O)(C(F)(F)F)C2C1 (stereo not given),"4.2% [at 17.1 µM, percent relative to cAMP agonist control]",–
CCOc1cc(C2C3=C(CC(C)(C)CC3=O)N(CCOC)C3=C2C(=O)CC(C)(C)C3)ccc1O,-2.68%,–
Nc1[nH]c(C(=O)c2ccccc2)c(-c2ccccc2C(F)(F)F)c1C(=O)NCCc1cccs1,-8.65%,–
CCCCCC1CCC(c2ccc(C(N)=O)cc2)CC1 (stereo not given),-7.29%,–
